The results in this text go back to PubChem BioAssay (EPA / NIEHS).

Inconclusive results are not listed. Activity calls are given as the source filed them. The calls were made as follows: active = hit-call score of the fitted dose curve at least 0.9, where 1 is the maximum; inconclusive = response in the unintended direction; inactive = score below 0.9.

Glycogen synthase kinase-3 beta (Homo sapiens), sequence (P49841 whole entry, looked up): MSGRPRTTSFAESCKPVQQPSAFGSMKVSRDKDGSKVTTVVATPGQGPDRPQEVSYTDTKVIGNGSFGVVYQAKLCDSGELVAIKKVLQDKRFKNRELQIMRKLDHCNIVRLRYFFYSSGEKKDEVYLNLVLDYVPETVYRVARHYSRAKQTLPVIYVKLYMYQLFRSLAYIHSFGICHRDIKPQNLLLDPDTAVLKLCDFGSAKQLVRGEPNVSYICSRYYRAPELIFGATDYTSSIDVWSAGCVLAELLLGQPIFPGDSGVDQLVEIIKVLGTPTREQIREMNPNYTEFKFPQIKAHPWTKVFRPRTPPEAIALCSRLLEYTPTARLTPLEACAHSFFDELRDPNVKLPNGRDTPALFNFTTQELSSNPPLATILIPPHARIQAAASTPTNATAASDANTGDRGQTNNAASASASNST

This experiment addresses Glycogen synthase kinase-3 beta (Homo sapiens) (UniProt P49841). Kind of experiment: NVS_ENZ_hGSK3b: NovaScreen (NVS) Enzymatic Assay for human Glycogen Synthase Kinase-3 beta (GSK3b) (AID 2283165). Here is the method: NVS_ENZ_hGSK3b is a biochemical, single-readout assay that uses extracted gene-proteins in a cell-free assay. Measurements were taken 1 hour after chemical dosing in a 384-well plate.NVS_ENZ_hGSK3b is one of one assay component(s) measured or calculated from the NVS_ENZ_hGSK3b assay. It is designed to make measurements of enzyme activity, a form of enzyme reporter, as detected with fluorescence intensity signals by Fluorescence and electrophoretic mobility shift technology.Data from the assay component NVS_ENZ_hGSK3b was analyzed into 1 assay endpoint. This assay endpoint, NVS_ENZ_hGSK3b, was analyzed in the positive analysis fitting direction relative to DMSO as the negative control and baseline of activity. Using a type of enzyme reporter, loss-of-signal activity can be used to understand changes in the enzymatic activity as they relate to the gene GSK3B. Furthermore, this assay endpoint can be referred to as a primary readout, because this assay has produced multiple assay endpoints where this one serves a enzymatic activity function. To generalize the intended target to other relatable targets, this assay endpoint is annotated to the kinase intended target family, where the subfamily is serine/threonine kinase.
Binding assays used specific radioligands (tritiated, iodinated) with non-radioactive competitive displacement ligands in agonist or antagonist protocols (as indicated) and various reference compounds and inhibitors to titrate specific binding to receptors and transporters. Most enzyme assays (CYPs, kinases, phosphatases, proteases, HDACs) used recombinant protein and specific substrates (fluorescence mostly, some colorimetric and radioactive) and inhibitors, followed by a biochemical separation of substrate and product. All assays for the biochemical HTS were initially run in duplicate at a single concentration (10 uM for CYP450 assays and 25 uM for all others). Assay-chemical combinations meeting a pre-defined threshold (e.g., 30% inhibition and other criteria defined below) were then run in singleton concentration-response format with maximum concentration of 20 uM for CYPs and 50 uM for all others. Each assay was run with positive and negative controls, and concurrent controls on every plate. The follow-up (secondary) screen tested active chemical-pairs in concentration series, as well as a few additional assays not tested in the primary screen, some selected negative inactives, and several cases re-run in the concentration series for confirmatory purposes.
`CCNS(=O)(=O)C(F)(F)C(F)(F)C(F)(F)C(F)(F)C(F)(F)C(F)(F)C(F)(F)C(F)(F)F`: the result was inactive. Turning to `CN(C)c1ccccc1`, the outcome was inactive. On to `O=[N+]([O-])C(Br)(CO)CO`, for which the compound was called inactive. Turning to `CCN(CC)N=O`, the call was inactive. Regarding `Cc1cccc(N)c1N`, the AC50 (in general, the concentration giving half of the maximal activity seen) is 27.9 µM (active). On the same count and under the same terms, the figure for `CN(C)[C@@H]1C(=O)C(C(N)=O)=C(O)[C@@]2(O)C(=O)C3=C(O)c4c(O)cccc4[C@@](C)(O)[C@H]3C[C@@H]12` is 25 µM (active). `Clc1ccccc1Cl`: the result was inactive. The same measure, in the same setting: the entry for `Cc1ccc([N+](=O)[O-])cc1` is “inactive”.

Regarding `CCN(CC)CCO`, the outcome was inactive. `Nc1ccc(Cc2ccc(N)cc2)cc1`: the call was inactive. On the same count and under the same terms, the entry for `CN(C)c1ccc(C(=O)c2ccc(N(C)C)cc2)cc1` is “inactive”; for `Nc1ccc(N=Nc2ccccc2)cc1` it is “inactive”; for `OCCCl` it is “inactive”. Still for that read-out and setting: the entry for `CCOC(=O)[C@]1(c2ccccc2)Oc2ccccc2[C@@H]1N` is “inactive”.

Regarding `O=C(Oc1ccc(Br)cc1)N1CCN2CCC1CC2`, the result was inactive. In the case of `CC(O)CCO` (stereo unspecified), the call was inactive.
